# This is a sample that favours compounds with a hit; in the whole collection about 4.7% have one here.
# KLK7 zymogen act = activators of human kallikrein-7 zymogen. purified proKLK7, EDANS-DABCYL substrate fluorescence; 100% is mature enzyme control, 0% vehicle. activation, % at 7 µM. 0.9% of 370,000 active;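 active = activation above the mean of all tested compounds plus 3 SD, computed per campaign excluding outliers beyond control limits, cut at about 13% in these data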
# DSG3 Ab inh = blocks pemphigus antibody binding to human desmoglein-3; P32926; DSG3-coupled beads, scFv-anti-DSG3-GFP binding, flow cytometry; stronger effect = lower value; binding (percent of control), % at 10 µM; 0.48% of 310,000 active; AID 588358;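 active = binding more than 3 SD below its plate's average and above zero; inconclusive = below that plate limit but binding exactly zero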;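 note: hits lower antibody fragment binding to DSG3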
# Target sequence (P32926 whole entry, looked up, the tested form may be a part): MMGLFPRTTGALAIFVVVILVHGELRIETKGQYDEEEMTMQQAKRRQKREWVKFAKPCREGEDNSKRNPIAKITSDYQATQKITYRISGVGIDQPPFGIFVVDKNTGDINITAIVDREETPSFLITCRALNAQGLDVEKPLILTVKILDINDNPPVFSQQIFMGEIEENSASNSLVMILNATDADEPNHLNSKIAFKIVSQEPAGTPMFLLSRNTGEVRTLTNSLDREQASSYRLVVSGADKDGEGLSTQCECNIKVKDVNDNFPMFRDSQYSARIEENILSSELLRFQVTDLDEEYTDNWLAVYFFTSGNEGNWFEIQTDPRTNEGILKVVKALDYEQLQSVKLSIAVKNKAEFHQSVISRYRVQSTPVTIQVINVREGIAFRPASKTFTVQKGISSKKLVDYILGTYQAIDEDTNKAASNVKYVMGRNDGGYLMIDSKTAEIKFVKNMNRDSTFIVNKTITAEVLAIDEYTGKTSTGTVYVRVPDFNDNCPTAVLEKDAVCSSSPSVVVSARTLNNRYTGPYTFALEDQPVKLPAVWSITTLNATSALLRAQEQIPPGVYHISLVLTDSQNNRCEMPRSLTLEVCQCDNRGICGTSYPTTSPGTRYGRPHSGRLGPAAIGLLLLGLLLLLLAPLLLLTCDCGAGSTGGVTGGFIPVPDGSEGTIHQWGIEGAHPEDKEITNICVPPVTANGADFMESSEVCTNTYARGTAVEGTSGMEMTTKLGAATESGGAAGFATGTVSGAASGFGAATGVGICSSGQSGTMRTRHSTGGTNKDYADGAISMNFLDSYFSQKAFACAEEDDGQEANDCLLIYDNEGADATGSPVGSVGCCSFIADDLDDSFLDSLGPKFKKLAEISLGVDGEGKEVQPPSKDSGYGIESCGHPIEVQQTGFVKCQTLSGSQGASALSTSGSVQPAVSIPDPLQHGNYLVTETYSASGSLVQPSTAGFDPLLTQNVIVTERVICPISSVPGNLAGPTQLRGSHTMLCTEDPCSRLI
# ADAM17 inh = inhibits human ADAM17. recombinant ADAM17, EDANS/DABCYL FRET peptide cleavage. P78536. AID 720648. 0.83% of 370,000 active. inhibition, % at 6.95 µM;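 active = inhibition above the mean of compounds lying between control limits plus 3 SD, set per campaign, cut at about 8.5% in these data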;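 note: 0% = DMSO-only wells as the low control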
# ADAM10 inh = inhibitors of human ADAM10; O14672; recombinant ADAM10, EDANS/DABCYL FRET peptide cleavage, 3 h; inhibition, % at 7 µM; 0.62% of 370,000 active; AID 720582;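 active = inhibition above a per-campaign cutoff equal to the mean of compounds falling between control-based bounds plus 3 SD, cut at about 20% in these data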;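 note: 0% = DMSO wells while the 100% control is not disclosed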
# MPTP block = permeability transition pore inhibition. isolated mouse mitochondria, Ca2+ swelling absorbance, 30 min. inhibition, % at 10 µM. 1.4% of 360,000 active. AID 602449;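 active = inhibition of 50% or more, scaled per plate between neutral and stimulator controls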;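 note: 0% = DMSO wells given calcium and 100% = 1 mM EGTA wells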
# rCAG binder = molecules binding r(CAG) RNA repeats. r(CAG) RNA repeat, TO-PRO-1 dye displacement fluorescence. inhibition, % at 3 µM. 1.3% of 370,000 active. AID 651821;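 active = inhibition above the plate cutoff, the mean of all test compounds on that plate plus 3 SD, cut at about 35% in these data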;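 note: 0% = DMSO alone and 100% = 100 µM mitoxantrone as full dye displacement; higher means more dye released from RNA so lower well fluorescence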
# KLK7 act conf = proKLK7 activation, confirmation; purified proKLK7, EDANS-DABCYL substrate fluorescence; scaled: vehicle 0, mature enzyme 100; activation, % at 7 µM; shares compounds with KLK7 zymogen act; 68% of 3,200 active;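 active = activation, as change over the incubation, above the mean of all tested compounds plus 3 SD, cut at about 13% in these data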
# EDANS-DABCYL int = optically interferes with EDANS-DABCYL signal, flagging KLK7 hits. shares compounds with KLK7 zymogen act. EDANS-DABCYL substrate fluorescence interference, no enzyme, 4 h; solvent 0%, active enzyme control 100%. activation, % at 7 µM. 80% of 3,200 active;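 active = activation above the all-compound mean plus 3 SD, ignoring values outside control-based bounds, cut at about 4.8% in these data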;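 note: value is the 4 h activation minus the activation read at time zero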
# EDANS interf = EDANS fluorescence interference in dose response, no enzyme; shares compounds with KLK7 zymogen act; EDANS-DABCYL peptide fluorescence interference; EC50, µM; 20% of 250 active; AID 720493;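 active = compounds that raise the fluorescence signal in this interference counterscreen, with EC50 at or below 10 µM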;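 note: intact quenched peptide substrate alone read at 355 nm excitation and 520 nm emission; signal is fluorescence gain from T0 to T4 after four hours at room temperature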
# The depositor's hits bear a star; i = inactive; ? = inconclusive; . = not tested or not shown.
SMILES,KLK7 zymogen act,DSG3 Ab inh,ADAM17 inh,ADAM10 inh,MPTP block,rCAG binder,KLK7 act conf,EDANS-DABCYL int,others
CC1CN(C(=O)COC(=O)c2cc3ccccc3cc2O)CC(C)O1 (stereo not given),14*,103,-7,-15,0,3,17*,17*,
COC1OC(COCc2ccccc2)C(N)C(OCc2ccccc2)C1OCc1ccccc1 (stereo not given),1,89,1,-1,2,0,.,.,
Nc1ccc(-c2nc3ncccc3o2)cc1,39*,90,i,i,-2,0,58*,71*,
COc1cccc2[nH]c3c(=O)[nH]cnc3c12,13*,108,-388,i,5,5,10,14*,
CN(C)c1c(-c2ccccc2)cc(-c2ccccc2)[nH]c1=O,16*,93,-22,-43,0,9,2,4.9*,
Nc1[nH]c2cc(C(F)(F)F)ccc2c1C(=O)NC1CCCCC1,1,.,5,1,.,2,.,.,
Clc1ccc(CNC2CCN(Cc3ccccc3)CC2)cc1,0,113,-3,-6,1,4,.,.,
CCN(CCO)c1nc(SC)nc2c1sc1nc(-c3ccco3)c3c(c12)CCC3,.,101,.,.,6,.,.,.,
COc1cccc(CNC(=S)Nc2ccc3c(c2)c(=O)n(C)n3Cc2csc(C)n2)c1,15*,.,i,i,2,3,-2,2,
Cc1cc(NCc2ccco2)nc2cc(O)ccc12,19*,101,i,i,0,3,72*,66*,
CC1(C)Oc2cc3oc(C(=O)O)cc(=O)c3cc2-c2ccccc21,100*,110,i,i,0,11,68*,67*,
CCc1nc2c(OCc3ccc(OC)cc3)cccn2c1N(C)C(=O)C(C)C,0,.,-6,-31,0,-2,.,.,
CC1CCc2c(sc(NC(=O)CSc3nnc(-c4ccccc4)o3)c2C#N)C1 (stereo not given),2,104,-5,-12,0,4,.,.,
N=C1c2c(cc(=O)n3c2[nH]c2ccccc23)CN1CCN1CCOCC1,15*,.,i,i,1,15,-6,-6,
O=C(c1cc2c(s1)-c1ccccc1S(=O)(=O)C2)N1CCCC1,1,100,-2,-12,2,2,.,.,
O=C(Nc1nc2ccccc2[nH]1)c1cc2ccccc2o1,16*,95,-30,-62,2,6,44*,44*,
COc1ccc2oc(-c3ccncc3)cc(=O)c2c1,21*,.,-160,i,-2,0,37*,33*,
O=C(NNC(=O)c1ccccc1-c1ccccc1C(=O)O)c1ccccc1,0,103,-3,5,0,0,.,.,
COc1ccc(C2OCCNC3C2C(=O)N(Cc2ccc(OC)cc2OC)C3Cc2ccccc2)cc1 (stereo not given),.,.,-4,-4,.,.,.,.,
C#CCNC(=O)C[C@H]1C[C@@]2(C(=O)OC)C(=C[C@H](C(C)C)O[C@@H]2C2CC2)N(CCc2ccc(OC)c(OC)c2)C1=O,0,.,0,3,.,2,.,.,
CC(C)(C)OC(=O)N1CC=C2C(C#N)=C(N)C(C#N)(C#N)[C@H](c3cccnc3)[C@H]2C1,19*,102,-84,-241,-2,-2,37*,34*,
CCC(=O)c1cc2c(C)cc(=O)oc2c(C)c1OC(=O)C(C)C,139*,.,-5,-21,-2,-5,155*,179*,
C=CCn1c(SCC(=O)N(CCOC)c2c(N)n(CCCC)c(=O)[nH]c2=O)nnc1-c1ccc(Cl)cc1,1,101,-1,2,1,-8,.,.,
CCc1ccc(S(=O)(=O)Nc2cc(SCC(=O)O)c(O)c3ccccc23)cc1,-2,84,-12,-17,-2,30,.,.,
Cc1cc(=O)oc2cc(OC(=O)C3CCN(C(=O)c4ccc(F)cc4)CC3)ccc12,14*,101,i,i,-3,0,427*,378*,
SMILES,KLK7 zymogen act,DSG3 Ab inh,ADAM17 inh,ADAM10 inh,MPTP block,rCAG binder,KLK7 act conf,EDANS-DABCYL int,others
Cc1ccc(-c2cnc3c(c2)C(=O)N([C@H](C)CO)C[C@H](C)[C@@H](CN(C)Cc2ccccc2F)O3)cc1,0,.,1,-4,-1,2,.,.,
CC(=O)Nc1nc2cc(N)ccc2s1,0,108,-2,-16,0,6,.,.,
Cc1oc2c(c(C)cc3oc(=O)c(CC(=O)N[C@@H](CCCNC(N)=O)C(=O)O)c(C)c32)c1C,22*,105,-90,-233,2,15,21*,14*,EDANS interf=>69
Clc1cnc(N/N=C/c2ccncc2)c(Cl)c1,0,101,-3,-4,-2,-1,.,.,
CCCCCCCCN1C(=O)[C@@H](CC(=O)N2CCN(C(=O)C3CC3)CC2)C[C@@]2(C(=O)OC)C1=C[C@H](COCc1ccccc1)O[C@@H]2C,1,.,-1,6,.,5,.,.,
C=C(C)Cn1c2ccc(NC(=O)NCC)cc2c(=O)n1C,39*,.,i,i,-1,0,53*,58*,
CCc1cccc2cc3c(N)c(C(=O)Nc4ccc(S(=O)(=O)N5CCCC5)cc4)sc3nc12,119*,114,-7,-45,7,9,62*,57*,
Nc1cccc2c1C(=O)N(CCOc1ccccc1F)C2=O,47*,103,-102,-333,1,-2,72*,78*,
Cc1cc(C(=O)COC(=O)c2ccc(N)c([N+](=O)[O-])c2)c(C)n1-c1ccc2c(c1)OCO2,0,89,2,8,14,11,.,.,
COc1ccccc1C1C=C(c2ccc(C)cc2)Nc2nnnn21 (stereo not given),19*,.,-33,-88,-2,1,22*,17*,EDANS interf=i
Cn1cc(C(=O)N/N=C/C2=C(N3CCOCC3)C(=C\c3ccccc3)/CC2)ccc1=O,-1,126,-8,-17,2,2,.,.,
Cc1ccc(-c2nc3ncccn3c2NC(=O)C2CC2)cc1,17*,99,-285,i,-4,1,32*,45*,
C#CCOCCOCCOCCNc1nc(N2CCN(C(=O)[C@H](CCCCN)n3cc([C@@H](N)C(C)CC)nn3)CC2)nc(N2CCN(C(=O)[C@H](CCCCN)n3cc([C@@H](N)C(C)CC)nn3)CC2)n1 (stereo not given in full),.,.,-5,-12,.,.,.,.,
CCOC(=O)/C(C#N)=C(C)/C=C1\Sc2ccccc2N1CC,0,79,-1,-2,2,0,.,.,
COC(=O)[C@]12C[C@H](CC(=O)N3CCSCC3)C(=O)N(Cc3cccc4ccccc34)C1=C[C@H](C(C)(C)C)O[C@@H]2C,0,.,-1,8,.,6,.,.,
CCN(CC)C(=O)c1ccc2c(c1)nnn2C,16*,106,-3,-4,0,0,0,0,
Cc1cc(=O)oc2cc(OC(=O)CCCCCN3C(=O)c4ccccc4C3=O)ccc12,63*,108,-390,i,0,-2,405*,336*,

# Screening results deposited in PubChem BioAssay by several laboratories.
